Source: PubChem BioAssay
The full list was thinned out, with hits kept by preference.
DUX4 inh – inhibitors of DUX4-driven ZSCAN4 reporter expression, primary screen, 293T cells, Gaussia and Italica luciferase; activity change, negative = inhibition, % (no concentration beside the values); actives 0.8% (n = 37,000); AID 1224904, 2016; 293T-iDUX4 ZSCAN4-Gaussia luciferase reporter, 24 h; hits give low values;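 active = mean inhibition of at least 10% in the main channel, exceeding the control channel by a set limit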;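 note: 0% = median of neutral control wells and -100% = median of positive control wells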
* marks the source's active call; other numbers are inactive results; ! = a repeat was not active.

SMILES | DUX4 inh
C[C@H](CO)N1C[C@H](C)[C@@H](CN(C)C(=O)c2ccncc2)OCCCC[C@H](C)Oc2ccc(NC(=O)NC3CCCCC3)cc2C1=O | -1
COc1ccccc1S(=O)(=O)N1C[C@@H]2N[C@H](C1)C2c1ccc(-c2ccncc2)cc1 (stereo not given in full) | -5
C[C@H]1CN([C@@H](C)CO)C(=O)c2c(c3ccccc3n2C)-c2ccccc2CO[C@@H]1CN(C)S(=O)(=O)c1ccc([N+](=O)[O-])cc1 | -5
COc1cccc(CN2CCCCN3[C@H](CO)[C@H](c4ccc(-c5cccc(C#N)c5)cc4)[C@@H]3C2)c1 | -3
COc1ccc2c3c(n(C)c2c1)[C@@H](CO)N(C(=O)c1cccnc1)CC31CCN(S(C)(=O)=O)CC1 | 11
COc1ccc(C#Cc2ccc3c(c2)[C@@H]2[C@@H](CCN2C(=O)c2cccc(F)c2)[C@@H](CO)N3)cc1 | 21
COc1ccc2c3c([nH]c2c1)[C@@H](CO)N(Cc1ccccc1F)CC31CN(C)C1 | -9
CN(C)C(=O)c1cccc(-c2ccc(C3[C@H]4CNC[C@@H]3N4S(=O)(=O)c3ccc(Cl)cc3)cc2)c1 (stereo not given in full) | 16
COc1ccccc1C#Cc1ccc([C@@H]2[C@H]3CN(CCC(F)(F)F)CCCCN3[C@H]2CO)cc1 | -30*
CCCNC(=O)Nc1ccc2c(c1)OC[C@H](C)N(CC1CCCC1)C[C@H](C)[C@H](OC)CN(C)C2=O | -6
OC[C@@H]1[C@H](c2ccc(-c3cccc(F)c3)cc2)[C@@H]2CN(CCC(F)(F)F)CCCCN12 | -6
C[C@H](CO)N1C[C@H](C)[C@@H](CN(C)Cc2ccc3c(c2)OCO3)OCc2ccccc2-c2ccccc2C1=O | 8
COc1cccc(NC(=O)N[C@@H]2C=C[C@H](CC(=O)Nc3ccc(-c4ccccc4)cc3)O[C@H]2CO)c1 | 3
OC[C@H]1[C@@H](c2ccc(-c3cccc(F)c3)cc2)[C@@H]2CN(Cc3cncnc3)CCCCN12 | 14
OC[C@@H]1[C@@H](c2ccc(C#Cc3ccccc3)cc2)[C@H]2CN(Cc3cncnc3)CCCCN12 | -4
C[C@@H](O)C#Cc1ccc([C@H]2[C@H]3CN(S(=O)(=O)c4ccccc4)CCCCN3[C@H]2CO)cc1 | 2
Cc1ccc(-c2ccc([C@@H]3[C@@H](CO)N4CCCCN(S(=O)(=O)c5ccccc5C)C[C@H]34)cc2)cc1 | -25*
C[C@@H]1CCCCO[C@@H](CN(C)S(=O)(=O)c2cn(C)cn2)[C@H](C)CN([C@@H](C)CO)C(=O)c2cc(N(C)C)ccc2O1 | 3
CO[C@H]1CN(C)C(=O)c2ccc(NC(=O)Nc3ccccc3)cc2OC[C@@H](C)N(C(=O)CC2CC2)C[C@H]1C | -5
COc1cccc(CN2CCCCN3[C@H](C2)[C@@H](c2ccc(C#Cc4cccnc4)cc2)[C@@H]3CO)c1 | -17*
CCCN1C[C@@H](C)[C@@H](OC)CN(C)C(=O)c2ccc(NC(=O)CC(F)(F)F)cc2OC[C@@H]1C | -1
COc1ccccc1-c1ccc(C2[C@H]3CNC[C@@H]2N3Cc2ccc(F)cc2)cc1 (stereo not given in full) | 17
COc1cccc(CN2CCCCN3[C@@H](CO)[C@@H](c4ccc(-c5ccccc5OC)cc4)[C@@H]3C2)c1 | 3
O=C(NC1CCC1)[C@@H]1[C@@H](CO)[C@@H]2Cn3c(ccc(C4=CCCC4)c3=O)[C@H]1N2C(=O)c1ccccc1 | -6
Cn1cnc(S(=O)(=O)N2CCCCN3[C@H](CO)[C@H](c4ccc(-c5cccc(F)c5)cc4)[C@H]3C2)c1 | 1
SMILES | DUX4 inh
COc1ccccc1-c1ccc([C@H]2[C@@H](CO)N3CCCCN(Cc4ccncc4)C[C@@H]23)cc1 | 6
COc1ccccc1CNC(=O)C[C@H]1CC[C@@H]2[C@@H](COc3ccc(NC(=O)Nc4ccc(F)c(F)c4)cc3C(=O)N2C)O1 | -1
O=C(C[C@@H]1C[C@H]2c3cc(NC(=O)CC4CC4)ccc3O[C@H]2[C@H](CO)O1)NCc1cc(F)ccc1F | -3
O=C1CN(S(=O)(=O)c2cccc(F)c2)C[C@@H]2[C@@H](c3ccc(C4=CCCC4)cc3)[C@H](CO)N12 | -1
C[C@@H]1CN([C@@H](C)CO)C(=O)c2cc(NC(=O)CCC(F)(F)F)ccc2O[C@@H](C)CCCCO[C@H]1CN(C)C(=O)CCCN(C)C | 3
Cc1ccccc1-c1ccc([C@H]2[C@H](CO)N3CCCCN(S(C)(=O)=O)C[C@@H]23)cc1 | 17
CN(C)CC(=O)Nc1ccc2c(c1)[C@@H]1C[C@H](CC(=O)NCc3ccc(-c4ccccc4)cc3)O[C@H](CO)[C@@H]1O2 | -7
COc1cccc(S(=O)(=O)Nc2ccc3c(c2)C(=O)N(C)C[C@H](OC)[C@@H](C)CN(Cc2ccccc2F)[C@H](C)CO3)c1 | -4
Cc1ccccc1S(=O)(=O)N1CCCCN2[C@@H](CO)[C@H](c3ccc(-c4cccc(F)c4)cc3)[C@@H]2C1 | -47*
O=S(=O)(c1ccc(F)cc1)N1[C@@H]2CNC[C@H]1C2c1ccc(-c2cccnc2)cc1 (stereo not given in full) | 5
CS(=O)(=O)N1CCCCN2[C@H](CO)[C@@H](c3ccc(-c4cccc(C#N)c4)cc3)[C@H]2C1 | 3
CN1c2ccc(-c3cccc(F)c3)cc2[C@@H]2[C@@H](CCN2C(=O)C2CCC2)[C@H]1CO | -35*
N#Cc1cccc(-c2ccc3c(c2)[C@@H]2[C@@H](CCN2S(=O)(=O)c2ccccc2)[C@@H](CO)N3)c1 | -4
C[C@@H]1CN([C@H](C)CO)C(=O)c2c(c3ccccc3n2C)-c2ccccc2CO[C@H]1CN(C)Cc1cccc2c1OCCCO2 | -32*
O=C(c1ccc2c(c1)OCO2)N1CC[C@@H]2[C@H](CO)Nc3ccc(C#Cc4ccccc4)cc3[C@@H]21 | -54*
COc1cccc(-c2ccc(C3[C@@H]4CN(S(=O)(=O)c5cn(C)cn5)C[C@H]3N4)cc2)c1 (stereo not given in full) | -34*!
C/C=C/c1ccc(C2[C@@H]3CN(Cc4cccc(OC)c4)C[C@H]2N3)cc1 (stereo not given in full) | -5
O=C(c1ccccc1)N1CC[C@@H]2[C@H](CO)Nc3ccc(C#Cc4cccc(F)c4)cc3[C@@H]21 | -40*
OC[C@H]1[C@H](c2ccc(-c3cccc(F)c3)cc2)[C@@H]2CN(CCC(F)(F)F)CCCCN12 | -47*
O=C(C[C@@H]1C[C@@H]2c3cc(NC(=O)Cc4ccncc4)ccc3O[C@@H]2[C@H](CO)O1)NCc1cc(F)ccc1F | 7
COc1ccc2c3c([nH]c2c1)[C@H](CO)N(Cc1ccccc1Cl)CC31CCN(C(C)=O)CC1 | -28*
O=C(C1CC1)N1CCCCN2[C@H](CO)[C@@H](c3ccc(-c4cccc(F)c4)cc3)[C@H]2C1 | 0
COc1cccc(-c2ccc3n(c2=O)C[C@@H]2[C@@H](CO)[C@H](C(=O)N(C)C)N(C(=O)C4CC4)[C@H]32)c1 | -2
CC(=O)N1[C@@H]2c3ccc(C4=CCCC4)c(=O)n3C[C@H]1[C@H](CO)[C@H]2C(=O)N[C@H](C)c1ccccc1 | -4
CCCNC(=O)C[C@@H]1CC[C@H]2[C@@H](COc3ccc(NC(=O)c4cccc(C(F)(F)F)c4)cc3C(=O)N2C)O1 | 5
